The target in test [1] is Aryl hydrocarbon receptor (Homo sapiens) (UniProt P35869). In words: qHTS assay to identify small molecule that activate the aryl hydrocarbon receptor (AhR) signaling pathway (AID 743085).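 For activation: HG2L7.5c1 human HepG2 liver cells with stably integrated DRE-driven firefly reporter; series mostly up to about 70 µM.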 Note: nearly all actives have a fitted effect of over 15% in size. Note: potency is the fitted concentration of half-maximal effect. The essentials:
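HepG2 cells stably carrying a 20-DRE firefly luciferase reporter (HG2L7.5c1) treated with compound for 24 hr at 37C. Luciferase read by ONE-Glo luminescence, with CellTiter-Fluor viability read first.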

Test [2] can be described thus: qHTS assay to identify small molecule antagonists of the peroxisome proliferator-activated receptor gamma (PPARg) signaling pathway - cell viability counter screen (AID 743194). Note: nearly all actives have a fitted effect of over 55% in size. Note: potency is the fitted concentration of half-maximal effect. In outline:
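PPARg-UAS-bla HEK293H cells were plated, rested 5 h at 37 C, then treated with compounds plus rosiglitazone (50 nM final) for 17 h at 37 C; viability was then read by CellTiter-Glo luminescence after 30 min at room temperature.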
A general note: qHTS replaces the single test concentration by a dilution series.

The nature of test [3]: qHTS assay for small molecule agonists of the antioxidant response element (ARE) signaling pathway - cell viability counter screen (AID 743203; calls by dose curve; note: nearly all actives have a fitted effect of over 55% in size; note: potency is the fitted concentration of half-maximal effect). In outline:
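CellSensor ARE-bla HepG2 cells, 2,000 per well, rested 5 hrs at 37C/5% CO2, then exposed to compound in DMSO for 16 hrs; viability read as CellTiter-Glo luminescence after 30 min at room temperature, in the reporter wells.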

A short description of test [4]: qHTS assay to identify small molecule agonists of the farnesoid-X-receptor (FXR) signaling pathway - cell viability counter screen (AID 743218). Note: nearly all actives have a fitted effect of over 45% in size. Note: potency is the fitted concentration of half-maximal effect. The essentials:
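FXR-UAS-bla HEK 293T cells, plated 5 h at 37 C, were exposed to compounds for 16 h at 37 C. CellTiter-Glo was then added to the same wells as the bla readout; luminescence read after 30 min at room temperature.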

Test [5] can be described thus: qHTS assay to identify small molecule antagonists of the farnesoid-X-receptor (FXR) signaling pathway - cell viability counter screen (AID 743221; active = well fitted cell-killing curve with a large enough effect in the repeat runs, not every such curve was filed as active; note: nearly all actives have a fitted effect of over 50% in size; note: potency is the fitted concentration of half-maximal effect). The essentials:
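GeneBLAzer FXR-UAS-bla HEK 293T cells, compound plus chenodeoxycholic acid (50 uM final), 16 h at 37 C. CellTiter-Glo added to the same wells after the beta-lactamase read; luminescence read after 30 min at room temperature as viability.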

Test [6] is described as follows: qHTS assay for small molecule activators of the heat shock response signaling pathway - cell viability counter screen (AID 743209). Note: nearly all actives have a fitted effect of over 50% in size. Note: potency is the fitted concentration of half-maximal effect. The essentials:
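CellSensor HSE-bla HeLa cells, plated overnight at 37 C/5% CO2, were exposed to compounds in DMSO for 5 h at 37 C. Viability was then read in the same wells by CellTiter-Glo luminescence after 30 min at room temperature.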

Test [7] can be described thus: qHTS assay for small molecule activators of the heat shock response signaling pathway (AID 743210; active = well fitted activation curve with a large enough effect in the signal ratio in the repeat runs, with a control signal flat, not every such curve was filed as active; the % refers to the signal ratio; note: series mostly up to about 63 µM). The essentials: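 HSE-bla HeLa cells (beta-lactamase reporter under heat shock response elements) were exposed to compounds for 5 h at 37 C, then loaded with LiveBLAzer B/G FRET substrate for 2.5 h at room temperature before fluorescence reading.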
A short description of test [8]: qHTS assay to identify small molecule antagonists of the peroxisome proliferator-activated receptor delta (PPARd) signaling pathway - cell viability counter screen (AID 743213). Note: nearly all actives have a fitted effect of over 50% in size. Note: potency is the fitted concentration of half-maximal effect. The essentials:
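Viability counter-screen, qHTS format: PPARd-bla HEK293H, L165041 300 nM final, 17 h compound exposure at 37 C, CellTiter-Glo luminescence after 30 min RT.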

Test [9] has as its target Bile acid receptor (Homo sapiens) (UniProt Q96RI1). In words: qHTS assay to identify small molecule agonists of the farnesoid-X-receptor (FXR) signaling pathway (AID 743220; active = well fitted activation curve with a large enough effect in the signal ratio in the repeat runs, not every such curve was filed as active; the % refers to the signal ratio; note: potency is the fitted concentration of half-maximal effect). The essentials:
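Beta-lactamase reporter under UAS control in GeneBLAzer FXR HEK 293T cells (5000/well) measured with LiveBLAzer FRET substrate after 2 h at room temperature. Compound exposure lasted 16 h at 37C.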

Test [10] can be described thus: qHTS assay to identify small molecule agonists of the peroxisome proliferator-activated receptor delta (PPARd) signaling pathway - cell viability counter screen (AID 743211). Note: nearly all actives have a fitted effect of over 55% in size. Note: potency is the fitted concentration of half-maximal effect. The essentials:
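PPARd-bla HEK293H cells (3000/well) were pre-incubated 5 h at 37 C, then exposed to compound for 17 h at 37 C. After 2 h with LiveBLAzer substrate, CellTiter-Glo was added to the same wells; luminescence read after 30 min at room temperature.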

Test [11] concerns the target Vitamin D3 receptor (Homo sapiens) (UniProt P11473). In words: qHTS assay to identify small molecule agonists of the vitamin D receptor (VDR) signaling pathway (AID 743222; calls by dose curve; note: potency is the fitted concentration of half-maximal effect). The essentials: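 VDR-bla cells were plated 4 h at 37C/5% CO2, then exposed to compounds in DMSO for 16 h. After LiveBLAzer B/G FRET substrate addition and 2 h at room temperature, beta-lactamase reporter fluorescence was read.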

For test [12] the target is unchanged. As to the kind of experiment: qHTS assay to identify small molecule antagonists of the vitamin D receptor (VDR) signaling pathway (AID 743223; active = well fitted inhibition curve with a large enough effect in the signal ratio in the repeat runs, not every such curve was filed as active; the % refers to the signal ratio). The essentials: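 VDR-bla cells were treated with compound plus 3 nM final 1alpha,25-dihydroxyvitamin D3 for 16 h at 37C. Beta-lactamase reporter read by B/G FRET substrate fluorescence after 2 h at room temperature. qHTS format.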

The nature of test [13]: qHTS assay for small molecule agonists of the antioxidant response element (ARE) signaling pathway (AID 743202; active = well fitted activation curve with a large enough effect in the signal ratio in the repeat runs, not every such curve was filed as active; the % refers to the signal ratio; note: potency is the fitted concentration of half-maximal effect). The essentials:
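Read-out: LiveBLAzer B/G FRET substrate fluorescence after 2 h at room temperature, following 16 h compound treatment at 37 C of HepG2 cells carrying an ARE-driven beta-lactamase reporter.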

Test [14] concerns the target Peroxisome proliferator-activated receptor delta (Homo sapiens) (UniProt Q03181). In words: qHTS assay to identify small molecule agonists of the peroxisome proliferator-activated receptor delta (PPARd) signaling pathway (AID 743212; calls by dose curve; note: potency is the fitted concentration of half-maximal effect). The essentials: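 GeneBLAzer PPARd UAS-bla HEK293H cells (beta-lactamase reporter under UAS control), plated and rested 5 h at 37 C, then exposed to compounds in DMSO at 37 C; LiveBLAzer B/G FRET substrate added, 2 h room temperature, fluorescence read.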

Test [15] addresses Peroxisome proliferator-activated receptor gamma (Homo sapiens) (UniProt P37231). In words: qHTS assay to identify small molecule agonists of the peroxisome proliferator-activated receptor gamma (PPARg) signaling pathway (AID 743094; active = well fitted activation curve with a large enough effect in the signal ratio in the repeat runs, not every such curve was filed as active; the % refers to the signal ratio). The essentials:
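GeneBLAzer PPARg UAS-bla HEK293H cells carrying a stably integrated beta-lactamase reporter were pre-incubated 5 h at 37C, then exposed to compounds in DMSO for 17 h at 37C; LiveBLAzer B/G FRET substrate was added for 1 h at room temperature and fluorescence read.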

The nature of test [16]: qHTS assay to identify small molecule that activate the aryl hydrocarbon receptor (AhR) signaling pathway - cell viability counter screen (AID 743086). Note: nearly all actives have a fitted effect of over 45% in size. Note: potency is the fitted concentration of half-maximal effect. In outline: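 HepG2-AhR-luc (HG2L7.5c1) cells, 4000/well, were preincubated 5 h at 37C, exposed to compound in qHTS format for 24 hr at 37C, then given CellTiter-Fluor for 30 min; viability was read as fluorescence in the reporter wells.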

In test [17] the target is Peroxisome proliferator-activated receptor gamma (Homo sapiens) (UniProt P37231). In words: qHTS assay to identify small molecule antagonists of the peroxisome proliferator-activated receptor gamma (PPARg) signaling pathway (AID 743191; calls by dose curve; note: potency is the fitted concentration of half-maximal effect; nearly all actives have a fitted effect of over 30% in size). The essentials:
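GeneBLAzer PPARg UAS-bla HEK293H cells carrying a UAS-driven beta-lactamase reporter were plated at 3000 cells/well, preincubated 5 h at 37C, then given compound for 17 h at 37C; LiveBLAzer B/G FRET substrate was read after 1 h at room temperature.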

“And” between values parts separate entries of the source, which are not always exact repeats. Equal entries are not always repeated. Records with an inconclusive call do not appear. The source made the active and inactive calls. Unless noted, calls come from the whole dose curve; as a rule, active = well fitted curve in the direction sought with a large enough effect in the repeat runs; inconclusive = weak or mixed curves; inactive = no such curve, though single readings can be large; an effect the other way counts as inactive or inconclusive.

Vitamin D3 receptor (Homo sapiens), sequence (P11473 whole entry, looked up): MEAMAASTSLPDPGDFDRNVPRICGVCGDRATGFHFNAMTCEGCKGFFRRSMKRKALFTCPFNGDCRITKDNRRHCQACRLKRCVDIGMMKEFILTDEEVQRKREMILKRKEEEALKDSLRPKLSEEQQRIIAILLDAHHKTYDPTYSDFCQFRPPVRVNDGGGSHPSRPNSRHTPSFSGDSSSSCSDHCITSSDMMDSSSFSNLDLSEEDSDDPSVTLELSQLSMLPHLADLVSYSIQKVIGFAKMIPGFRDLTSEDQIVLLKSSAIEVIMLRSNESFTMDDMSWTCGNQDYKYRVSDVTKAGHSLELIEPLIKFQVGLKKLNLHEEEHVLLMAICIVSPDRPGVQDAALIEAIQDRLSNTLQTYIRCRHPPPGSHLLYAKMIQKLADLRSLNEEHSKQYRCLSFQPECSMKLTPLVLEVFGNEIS
Peroxisome proliferator-activated receptor delta (Homo sapiens), sequence (Q03181 whole entry, looked up): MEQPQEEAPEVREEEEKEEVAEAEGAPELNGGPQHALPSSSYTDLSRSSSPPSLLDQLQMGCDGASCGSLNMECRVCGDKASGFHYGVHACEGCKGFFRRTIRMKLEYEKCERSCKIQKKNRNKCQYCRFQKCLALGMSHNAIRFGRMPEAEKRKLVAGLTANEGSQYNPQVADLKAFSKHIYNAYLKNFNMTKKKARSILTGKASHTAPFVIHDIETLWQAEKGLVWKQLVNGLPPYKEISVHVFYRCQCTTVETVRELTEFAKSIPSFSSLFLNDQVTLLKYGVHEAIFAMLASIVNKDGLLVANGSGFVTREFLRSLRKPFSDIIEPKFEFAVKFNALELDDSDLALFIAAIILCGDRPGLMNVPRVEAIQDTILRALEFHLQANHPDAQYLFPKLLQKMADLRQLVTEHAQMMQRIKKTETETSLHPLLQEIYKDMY
Bile acid receptor (Homo sapiens), sequence (Q96RI1 whole entry, looked up): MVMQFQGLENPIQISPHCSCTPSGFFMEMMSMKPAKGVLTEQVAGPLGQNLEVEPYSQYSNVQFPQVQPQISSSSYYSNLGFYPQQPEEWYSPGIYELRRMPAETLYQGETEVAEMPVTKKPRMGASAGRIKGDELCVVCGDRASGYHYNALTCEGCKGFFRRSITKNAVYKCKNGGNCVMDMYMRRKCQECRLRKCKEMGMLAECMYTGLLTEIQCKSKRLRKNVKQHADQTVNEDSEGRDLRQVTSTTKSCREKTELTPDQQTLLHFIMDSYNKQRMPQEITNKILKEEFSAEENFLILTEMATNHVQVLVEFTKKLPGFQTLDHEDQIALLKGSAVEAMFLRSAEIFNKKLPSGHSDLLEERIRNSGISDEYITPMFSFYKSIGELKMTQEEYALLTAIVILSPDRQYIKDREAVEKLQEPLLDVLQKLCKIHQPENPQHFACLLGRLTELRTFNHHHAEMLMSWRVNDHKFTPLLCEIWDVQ
Aryl hydrocarbon receptor (Homo sapiens), sequence (P35869 whole entry, looked up): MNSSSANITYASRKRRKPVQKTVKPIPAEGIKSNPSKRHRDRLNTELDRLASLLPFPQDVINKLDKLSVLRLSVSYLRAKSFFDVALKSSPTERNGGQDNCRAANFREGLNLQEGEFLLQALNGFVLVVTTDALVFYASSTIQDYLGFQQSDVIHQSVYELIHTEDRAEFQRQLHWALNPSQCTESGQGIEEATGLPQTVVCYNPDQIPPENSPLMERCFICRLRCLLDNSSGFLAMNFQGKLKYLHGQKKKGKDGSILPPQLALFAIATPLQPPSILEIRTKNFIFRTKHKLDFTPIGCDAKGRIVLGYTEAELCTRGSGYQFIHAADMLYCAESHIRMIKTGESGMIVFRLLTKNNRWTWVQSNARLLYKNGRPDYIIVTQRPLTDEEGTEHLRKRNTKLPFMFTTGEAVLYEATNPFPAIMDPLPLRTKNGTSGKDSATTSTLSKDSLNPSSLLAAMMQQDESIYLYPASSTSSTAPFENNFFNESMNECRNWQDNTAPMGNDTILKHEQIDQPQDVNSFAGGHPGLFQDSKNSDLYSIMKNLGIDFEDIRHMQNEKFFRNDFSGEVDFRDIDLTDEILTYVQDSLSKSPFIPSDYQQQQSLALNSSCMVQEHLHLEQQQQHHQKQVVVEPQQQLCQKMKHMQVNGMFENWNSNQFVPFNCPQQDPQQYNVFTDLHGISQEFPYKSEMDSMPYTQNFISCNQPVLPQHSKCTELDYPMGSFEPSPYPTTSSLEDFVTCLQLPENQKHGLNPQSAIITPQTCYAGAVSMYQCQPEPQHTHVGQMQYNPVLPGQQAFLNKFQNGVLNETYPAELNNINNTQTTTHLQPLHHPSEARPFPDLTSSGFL
Peroxisome proliferator-activated receptor gamma (Homo sapiens), sequence (P37231 whole entry, looked up): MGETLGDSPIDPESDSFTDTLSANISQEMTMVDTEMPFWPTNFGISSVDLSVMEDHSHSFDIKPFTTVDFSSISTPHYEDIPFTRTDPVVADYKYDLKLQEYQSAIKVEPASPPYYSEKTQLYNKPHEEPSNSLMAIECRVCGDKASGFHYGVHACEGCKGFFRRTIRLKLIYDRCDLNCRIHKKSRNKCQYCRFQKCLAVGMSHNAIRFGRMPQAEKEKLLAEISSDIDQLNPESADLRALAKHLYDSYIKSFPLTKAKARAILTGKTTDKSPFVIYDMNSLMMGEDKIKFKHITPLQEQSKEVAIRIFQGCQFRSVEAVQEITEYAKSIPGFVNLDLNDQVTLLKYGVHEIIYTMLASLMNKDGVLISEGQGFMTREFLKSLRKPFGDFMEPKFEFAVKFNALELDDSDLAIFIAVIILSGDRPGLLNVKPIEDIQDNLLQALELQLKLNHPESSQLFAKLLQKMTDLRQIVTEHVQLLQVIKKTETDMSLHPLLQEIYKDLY

For the molecule `OCCN(CCO)c1nc(N2CCCCC2)c2nc(N(CCO)CCO)nc(N3CCCCC3)c2n1`, the Potency entry in test [1], in test [2], in [3], in [4] and in test [5] was “inactive” throughout.

Turning to `OCCN1CCN(CC/C=C2/c3ccccc3Sc3ccc(C(F)(F)F)cc32)CC1`, the Potency result in test [1], in test [6], in [7] and in [9] was “inactive” in each case. Besides, the Potency in [3] was 29.8 µM (active); in test [8] it was 23.7 µM (active); in [4], 26.6 µM (active); in [5] it was 23.7 µM (active).

`Cc1cccc2c1cc1ccc3cccc4ccc2c1c34`: the Potency is 0.558 µM (active) in test [1] and 3.16 µM (active) in test [11]. Besides, the Potency result in test [2], in test [3], in test [6], in test [10], in test [8] and in [4] was “inactive” each time. Moreover, in [12], the Potency result is “inactive”.

Consider `Nc1c2ccccc2nc2ccccc12`, for which the Potency was 11.9 µM (active) and 13.5 µM (active) in [1]; 4.22 µM (active) in test [13]; 24 µM (active) in test [3]; 26.6 µM (active) in test [14]; 9.44 µM (active) in test [9]. In addition, the Potency entry in test [2], in test [10], in test [4] and in [5] was “inactive” in each case.

In the case of `O=C(NOCC1CC1)c1ccc(F)c(F)c1Nc1ccc(I)cc1Cl`, the Potency entry in [1], in test [15], in test [4], in [5] and in test [11] was “inactive” in each case. Besides, the Potency was 13.3 µM (active) in [2] and 29.8 µM (active) in [6].

On to `CCCCCCCCOC(=O)c1ccc(O)cc1`, for which the Potency entry in test [16], in test [2], in [13], in test [14], in test [4] and in test [5] was “inactive” each time. For the same molecule, the values for the Potency in test [10] and in test [8] were 48.8 µM (active) and 49 µM (active), respectively.

`COc1c(C)c2c(c(O)c1C/C=C(\C)CCC(=O)O)C(=O)OC2`: the Potency entry in test [1], in test [16], in test [2], in test [6], in test [7] and in [9] was “inactive” in each case. In test [11], the Potency entry is “inactive”. The Potency in test [17] was 0.473 µM (active).

Consider `CC(C)n1nc(-c2cc3cc(O)ccc3[nH]2)c2c(N)ncnc21`, for which the Potency in test [1] is 3.76 µM (active); in [16] it was 0.75 µM (active); in [10], 13.3 µM (active). Moreover, the Potency entry in test [3], in [14] and in test [5] was “inactive” each time.

For the molecule `O=C(Nc1cccc([N+](=O)[O-])c1)c1cc2ccccc2cc1O`, the Potency in [1] was 2.43 µM (active); in test [2], 0.195 µM (active); in test [13], 1.72 µM (active). Further, the Potency entry in test [15], in [3], in [6], in test [14], in test [4] and in test [11] was “inactive” each time.

For the origin of these results see PubChem BioAssay (Tox21).
